Most compounds without a hit are left out; they make up all but 5.4% or so of the library.
FMDV inh = antivirals against foot and mouth disease virus; FMDV antiviral cell-based qHTS; Potency, µM (titrated, usually from 57.9 µM), without a hit: at the top dose activity change, negative = inhibition, actives largely listed as inhibitors; hit rate 1.2% among 410,000; AID 1159524; calls by dose curve; tested in HEK293T cells; note: read-out not given here; nearly all actives have a fitted effect of over 45% in size
MARV entry inh = Marburg virus entry inhibition; Marburg virus pseudotyped entry inhibition, cell reporter; Potency, µM (top dose mostly 37.8 µM), for inactives: at the top dose activity change, negative = inhibition, hits mostly inhibitors; hit rate 1.8% among 300,000; AID 540276; calls by dose curve; tested in HEK293 cells
Lassa entry inh = blocks Lassa virus binding to or entry into cells; Potency, µM (top dose mostly 37.9 µM), without a hit: at the highest dose activity change, negative = inhibition, actives largely listed as inhibitors; Lassa virus pseudotype entry inhibition, cell reporter; hit rate 1.2% among 300,000; AID 540256; calls by dose curve; tested in HEK293 cells; note: nearly all actives have a fitted effect of over 50% in size
Sm TGR block = blocks Schistosoma mansoni thioredoxin glutathione reductase. Q962Y6. purified TGR, DTNB reduction, TNB absorbance 405 nm. Potency, µM (highest dose often 114 µM), without a hit: at the highest dose activity change, negative = inhibition, most hits filed as inhibitors. hit rate 3% among 360,000. AID 485364; active = well fitted inhibition curve with a large enough effect; inconclusive = small, poorly fitted or top-dose-only effect; inactive = no such curve, though single readings can be large or run the other way; note: nearly all actives have a fitted effect of over 60% in size
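First, TGR (20 nM dispensed) and NADPH were mixed with compound. Second, a 15 min room-temperature incubation followed. Third, further NADPH and then DTNB were added to start the reaction. Finally, TNB absorbance was monitored kinetically.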
VACV mCherry inh = vaccinia inhibition (mCherry reporter); Potency, µM (titrated, usually from 36.5 µM), for inactives: at the top dose activity change, negative = inhibition, most hits filed as inhibitors; Vaccinia virus mCherry reporter infection, fluorescence; hit rate 0.63% among 310,000; calls by dose curve; tested in A549 cells; note: nearly all actives have a fitted effect of over 35% in size
Vaccinia Venus = vaccinia inhibition (Venus reporter). Vaccinia virus Venus reporter expression, fluorescence. Potency, µM (titrated, usually from 36.5 µM), for the others: at the top dose activity change, negative = inhibition, usual class: inhibitors. hit rate 0.46% among 330,000. AID 720580; calls by dose curve; tested in A549 cells; note: nearly all actives have a fitted effect of over 30% in size
* hit, by the source's call; i = inactive; ? = inconclusive; . = no result given; ! = not confirmed by another sample; [ ] = dose if it differs, or a comment. % is set by controls: 0 for no effect and ±100 for the full control effect; potency is the fitted concentration of half-maximal effect.

SMILES | FMDV inh | MARV entry inh | Lassa entry inh | Sm TGR block | VACV mCherry inh | Vaccinia Venus
CC(Oc1ccc(Cl)cc1)C(=O)Nc1ccccc1N1CCOCC1 (stereo not drawn) | -18.3% | 12.6µM* | ? | . | -12.4% | -6.6%
COc1ccc(/C=N/Nc2cc(C)nc(-n3nc(C)cc3C)n2)cc1 | 31.6µM* | 16.4µM* | ? | 1.1% | ? | ?
NNC(=O)CNC(c1ccccc1)c1cc(Br)ccc1NC(=O)CCN1CCOCC1 (stereo not drawn) | -9.0% | ? | -2.6% | 17.8µM* | . | 6.0%
COc1ccccc1NC(=O)CN1CCN(CC(=O)Nc2cc(C)ccc2OC)CC1 | ? | . | . | -8.4% | . | .
COc1cc2cc(CNc3ccc(C)cc3)c(=O)n(CC(=O)Nc3ccc(F)cc3F)c2cc1OC | 47.2% | . | 29.1%[46.1 µM] | ? | -12.8% | -4.2%
Cc1ccc(S(=O)(=O)Cn2nnnc2C(C(C)C)N2CCN(C(=O)c3ccco3)CC2)cc1 (stereo not drawn) | 18.6% | 3.3% | -21.5% | . | i | -11.0%
CC[n+]1ccnc2ccccc21 | . | . | . | . | 17.8µM* | 12.6µM*
CCc1ccc(CN(C)C(=O)CC2C(=O)NCCN2Cc2ccoc2)cc1 (stereo not drawn) | -10.4% | . | . | 17.8µM* | . | .
O=c1c(-c2ccc(F)cc2)nc2cnc(Nc3ccccc3)nc2n1C1CC1 | -3.6% | . | . | . | . | .
Cc1ccc(N2C(=O)[C@@H]3[C@H](C2=O)C2c4ccccc4C=CN2[C@@H]3C(=O)c2ccco2)cc1 (stereo partly drawn) | 10.5% | -18.9% | -4.8% | 28.2µM* | . | 14.0%
Cc1ccsc1CN(C)CC(=O)Nc1ccc([N+](=O)[O-])cc1Cl | -14.0% | 10µM* | ? | -2.5% | -30.0% | -8.8%
COc1cccc(CC(=O)NCC2Cc3cc(Cl)cc(-c4ncccn4)c3O2)c1 (stereo not drawn) | -11.5% | . | . | . | -6.3% | -23.4%
O=C(Cn1c(=O)nc(-c2ccccc2)c2cc(Cl)ccc21)NCCc1ccc(Cl)cc1 | ? | -0.8%[46.1 µM] | 0.7%[46.1 µM] | 8.2% | -10.2% | -11.4%
Cc1ccc(-c2ccc(C(=O)NCCCNC(=O)c3cnccn3)o2)cc1Cl | -0.3% | 14.1%[46.1 µM] | ? | 31.6µM* | i | -13.2%
Cc1ccccc1OCc1nc2ccccc2c(=O)n1/N=C/c1ccco1 | -12.0% | 4.6% | -8.6% | 39.8µM* | . | 3.8%
COc1cc(NC(=O)N2CCSc3ccccc32)cc(OC)c1OC | -10.2% | . | -17.1%[46.1 µM] | 3.9% | -7.9% | -7.4%
O=C(Cc1ccccc1F)Nc1nc(-c2ccc(F)cc2)cs1 | 33.3% | ? | 4.47µM* | 10.1% | ? | -7.7%
Cc1c(Cl)cccc1NC(=O)c1ccc2nc(C(C)C)oc2c1 | ? | . | 9.4%[46.1 µM] | -7.7% | i | 3.7%
COc1cc2nc(C#N)nc(N)c2cc1OC | . | . | . | . | -9.5% | -5.9%
CCC1CCCCN1CC(=O)c1c(C)[nH]c2ccccc12 (stereo not drawn) | -7.5% | -17.3% | -1.7% | 44.7µM* | . | 15.8%
CS(=O)(=O)Nc1ccc([N+](=O)[O-])cc1Oc1ccccc1 | ? | ? | 0.0164µM*! | -9.0% | -6.6% | -10.3%
O=C(CSc1ncnc2ccccc12)Nc1ccc2c(c1)OCCO2 | -16.9% | -23.5%[46.1 µM] | 10.7% | -3.3% | -20.8% | -25.1%
Cc1ccc(NCCC(=O)c2cccc([N+](=O)[O-])c2)c(C)c1 | 63.7% | 20.7% | ? | 0.501µM* | -15.3% | -18.9%
Cc1cc(NC(=O)CN2CCC(O)CC2)nc2c1c(=O)oc1ccccc12 | -11.9% | 20.4%[46.1 µM] | ? | 3.6% | 22.5% | 15.2%
O=C(CCCCn1c(=O)[nH]c2ccsc2c1=O)N1CCN(c2cccc(C(F)(F)F)c2)CC1 | 39.8µM* | ? | -17.3%[46.1 µM] | -3.9% | -23.6% | -20.9%
SMILES | FMDV inh | MARV entry inh | Lassa entry inh | Sm TGR block | VACV mCherry inh | Vaccinia Venus
COc1ccc([C@]23Cc4ccccc4C(O2)C2=C(O3)C(=O)c3ccccc3C2=O)cc1 | . | . | . | 7.08µM* | . | .
Cc1ccc(S(=O)(=O)N2CCN(C(=O)CCc3nc4ccccc4c(=O)[nH]3)CC2)c(C)c1 | ? | -28.8%[46.1 µM] | ? | 6.2% | -9.0% | ?
COCCNc1nc2c(c(=O)n(Cc3ccc(OC)cc3)c(=O)n2C)n1C | ? | -11.9% | -1.4% | -23.6% | . | .
Nc1cc(=O)[nH]c(=S)n1-c1ccccc1 | 11.6% | 2.7% | ? | -2.9% | -13.1% | -8.8%
O=C(CN1C(=O)c2ccccc2S1(=O)=O)c1ccc(Cl)cc1Cl | 2µM* | 0.282µM* | 0.562µM* | . | i | -10.1%
O=[N+]([O-])c1cc([N+](=O)[O-])c2cccnc2c1Oc1ccccc1O | 15.8µM* | ? | ? | 0.282µM* | ? | -27.9%
Cc1ccc(CNc2ncnc3sc(C(=O)N4CCC[C@H]4C(N)=O)c(C)c23)o1 | -13.0% | . | . | . | -7.8% | -1.7%
CNC(=O)CSc1nc2cc(S(=O)(=O)Nc3ccccc3OC)ccc2o1 | 4.3% | 13.0%[46.1 µM] | 6.5%[46.1 µM] | 3.8% | 12.6µM* | ?
O=C(O)C1C2C=CC(C2)C1C(=O)Nc1cccc(F)c1 (stereo not drawn) | -21.3% | -3.7% | ? | -1.4% | . | .
O=C(Cn1cncn1)N1CCOc2ccc(CN3CCN(c4ccccc4)CC3)cc2C1 | -4.8% | . | . | . | -9.4% | -8.0%
Cc1nc(N2CCN(C)CC2)c2nnn(Cc3ccccc3)c2n1 | . | . | . | . | i | -13.9%
CCN(CC)S(=O)(=O)c1ccc2c(c1)nc(CCC(=O)O)n2CC | -2.5% | 1.1%[14.2 µM] | 9.7% | 18.4% | -0.9% | -1.3%
COc1ccc(OC)c(NC(=O)c2oc3c(c2C)-c2nn(Cc4ccc(Cl)cc4)cc2CC3)c1 | -2.4% | . | 6.9%[46.1 µM] | 7.2% | -21.1% | -21.8%
COC1=C(C)C(=O)C2=C(C1=O)C1C3CC4=C(C(=O)C(OC)=C(C)C4=O)C(CNC(=O)C(C)=O)N3C(C#N)C(C2)N1C (stereo not drawn) | ? | ? | ? | . | ? | 1µM*
COc1cc(C2c3cc4c(cc3OC(NNC(N)=O)C2C)OCO4)cc(OC)c1OC (stereo not drawn) | -14.0% | ? | ? | . | -20.2% | ?
Cc1ccc(S(=O)(=O)C(CNC(=O)c2c(F)cccc2F)c2ccco2)cc1 (stereo not drawn) | 27.5% | . | 25.8%[46.1 µM] | -13.2% | -1.2% | -6.3%
Oc1ccc2c(c1)C1CCCC1(N1CCOCC1)O2 (stereo not drawn) | 12.2% | 22.1% | 13.5% | 28.2µM* | -14.5% | -3.5%
Cc1ccc(-c2nnc(SCc3ccccc3)o2)cc1 | 24.3% | . | 25.0%[46.1 µM] | 3.7% | -10.5%[7.34 µM] | -6.0%[7.34 µM]
COc1cc(/C=C(/C)[N+](=O)[O-])ccc1OCc1ccccc1Cl | 22.4µM* | 6.51µM* | ? | ? | ? | 11.2µM*
Nc1nc(-c2ccc(C(=O)O)cc2)cs1 | 0.9% | -0.9%[46.1 µM] | 5.3% | 0.4% | -2.6% | -2.4%
CCC(C)NC(=O)CS(=O)Cc1nc(-c2ccccc2C)oc1C (stereo not drawn) | -1.5% | . | . | 8.91µM* | -23.8% | -11.2%
O=C1c2ccccc2-c2onc3c(Oc4ccccc4)cc(O)c1c23 | . | -4.7% | . | 44.7µM* | . | .
COc1ccc(C(=O)c2cn(CC(=O)Nc3ccc4c(c3)OCO4)c3ccc(OC)cc3c2=O)cc1 | -1.0% | -29.4%[46.1 µM] | -24.1%[46.1 µM] | -0.8% | -3.3% | -4.3%
